According to paper PMC5540273 (PLoS ONE, 2017):

Tests used:
Conditions in all cases: concentration: 1 μM, replicates: in singlicate; n = 1
[1] = tested on: AAK1
[2] = tested on: ABL1-nonphosphorylated
[3] = tested on: ABL1-phosphorylated
[4] = tested on: ABL2
[5] = tested on: ACVR1B
[6] = tested on: ACVR1
[7] = tested on: ACVR2A
[8] = tested on: ACVR2B
[9] = tested on: ACVRL1
[10] = tested on: T1, ADCK3
T1 construct: gene CABC1

[11] = tested on: ADCK4
[12] = tested on: AKT1
[13] = tested on: AKT2
[14] = tested on: AKT3
[15] = tested on: ALK
[16] = tested on: T2, AMPK-alpha1
T2 construct: gene PRKAA1

[17] = tested on: T3, AMPK-alpha2
T3 construct: gene PRKAA2

[18] = tested on: ANKK1
[19] = tested on: T4, ARK5
T4 construct: gene NUAK1

[20] = tested on: T5, ASK1
T5 construct: gene MAP3K5
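Further: KINOMEscan kinase panel screen.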

O=C(Nc1n[nH]c2nc(-c3ccc(O)cc3)ccc12)C1CC1 [SB-710363]
%Inh [1]: 38% | %Inh [2]: 88% | %Inh [3]: 74% | %Inh [4]: 0% | %Inh [5]: 0% | %Inh [6]: 74% | %Inh [7]: 55% | %Inh [8]: 50% | %Inh [9]: 1% | %Inh [10]: 0% | %Inh [11]: 0% | %Inh [12]: 0% | %Inh [13]: 0% | %Inh [14]: 61% | %Inh [15]: 0% | %Inh [16]: 0% | %Inh [17]: 0% | %Inh [18]: 0% | %Inh [19]: 0% | %Inh [20]: 18%

Nc1n[nH]c2cnc(-c3ccccc3)cc12 [SB-642124]
%Inh [1]: 37% | %Inh [2]: 0% | %Inh [3]: 0% | %Inh [4]: 16% | %Inh [5]: 0% | %Inh [6]: 41% | %Inh [7]: 0% | %Inh [8]: 13% | %Inh [9]: 0% | %Inh [10]: 19% | %Inh [11]: 24% | %Inh [12]: 0% | %Inh [13]: 8% | %Inh [14]: 0% | %Inh [15]: 30% | %Inh [16]: 0% | %Inh [17]: 30% | %Inh [18]: 23% | %Inh [19]: 0% | %Inh [20]: 6%

Clc1ccc(-c2nn3ncccc3c2-c2ccnc(Nc3ccc4c(c3)OCCO4)n2)cc1 [GW829116]
%Inh [1]: 0% | %Inh [2]: 61% | %Inh [3]: 7% | %Inh [4]: 0% | %Inh [5]: 28% | %Inh [6]: 0% | %Inh [7]: 14% | %Inh [8]: 54% | %Inh [9]: 4% | %Inh [10]: 16% | %Inh [11]: 90.4% | %Inh [12]: 13% | %Inh [13]: 0% | %Inh [14]: 0% | %Inh [15]: 0% | %Inh [16]: 0% | %Inh [17]: 0% | %Inh [18]: 0% | %Inh [19]: 0% | %Inh [20]: 0%

Cc1ccc(C(=O)N2CC[C@@H](O)C2)cc1-n1c(C)cc(OCc2ccc(F)cc2F)c(Br)c1=O
%Inh [1]: 0% | %Inh [2]: 92.1% | %Inh [3]: 90.5% | %Inh [4]: 72% | %Inh [5]: 12% | %Inh [6]: 0% | %Inh [7]: 31% | %Inh [8]: 0% | %Inh [9]: 0% | %Inh [10]: 0% | %Inh [11]: 66% | %Inh [12]: 0% | %Inh [13]: 0% | %Inh [14]: 0% | %Inh [15]: 0% | %Inh [16]: 2% | %Inh [17]: 0% | %Inh [18]: 0% | %Inh [19]: 0% | %Inh [20]: 0%

NCCCC(NC(=O)c1cc(Br)c(-c2ccnc3[nH]ccc23)s1)c1ccccc1.O=C(O)C(F)(F)F.O=C(O)C(F)(F)F (centres unmarked) [GSK1287544]
%Inh [1]: 55% | %Inh [2]: 0% | %Inh [3]: 0% | %Inh [4]: 23% | %Inh [5]: 0% | %Inh [6]: 0% | %Inh [7]: 0% | %Inh [8]: 0% | %Inh [9]: 0% | %Inh [10]: 20% | %Inh [11]: 38% | %Inh [12]: 89% | %Inh [13]: 52% | %Inh [14]: 91.8% | %Inh [15]: 32% | %Inh [16]: 17% | %Inh [17]: 35% | %Inh [18]: 0% | %Inh [19]: 54% | %Inh [20]: 0%

COc1cccc(-c2ccc3c(NC(=O)C4CC4)n[nH]c3n2)c1 [SB-710903]
%Inh [1]: 12% | %Inh [2]: 83% | %Inh [3]: 76% | %Inh [4]: 24% | %Inh [5]: 0% | %Inh [6]: 18% | %Inh [7]: 0% | %Inh [8]: 22% | %Inh [9]: 0% | %Inh [10]: 3% | %Inh [11]: 48% | %Inh [12]: 0% | %Inh [13]: 0% | %Inh [14]: 0% | %Inh [15]: 29% | %Inh [16]: 0% | %Inh [17]: 13% | %Inh [18]: 0% | %Inh [19]: 0% | %Inh [20]: 12%

COc1cc(Nc2nccc(-c3c(-c4cccc(NC(=O)c5c(F)cccc5F)c4)nn4ccccc34)n2)cc(OC)c1OC [GSK323521]
%Inh [1]: 44% | %Inh [2]: 52% | %Inh [3]: 0% | %Inh [4]: 33% | %Inh [5]: 19% | %Inh [6]: 0% | %Inh [7]: 7% | %Inh [8]: 15% | %Inh [9]: 25% | %Inh [10]: 10% | %Inh [11]: 0% | %Inh [12]: 8% | %Inh [13]: 0% | %Inh [14]: 5% | %Inh [15]: 14% | %Inh [16]: 20% | %Inh [17]: 23% | %Inh [18]: 13% | %Inh [19]: 8% | %Inh [20]: 5%

CC(=O)Nc1nc2cnc(Nc3cc(NC(=O)c4cccc(C5(C#N)CC5)c4Cl)ccc3C)nc2s1
%Inh [1]: 23% | %Inh [2]: 99% | %Inh [3]: 59% | %Inh [4]: 70% | %Inh [5]: 0% | %Inh [6]: 0% | %Inh [7]: 0% | %Inh [8]: 0% | %Inh [9]: 0% | %Inh [10]: 0% | %Inh [11]: 0% | %Inh [12]: 7% | %Inh [13]: 13% | %Inh [14]: 0% | %Inh [15]: 0% | %Inh [16]: 7% | %Inh [17]: 21% | %Inh [18]: 0% | %Inh [19]: 2% | %Inh [20]: 0%

COC(=O)Nc1nc2cc(Oc3ccc(NC(=O)Nc4cc(C(F)(F)F)ccc4F)cn3)ccc2[nH]1.Cl.Cl [GW681170]
%Inh [1]: 51% | %Inh [2]: 99.1% | %Inh [3]: 74% | %Inh [4]: 82% | %Inh [5]: 0% | %Inh [6]: 0% | %Inh [7]: 0% | %Inh [8]: 0% | %Inh [9]: 0% | %Inh [10]: 2% | %Inh [11]: 19% | %Inh [12]: 0% | %Inh [13]: 0% | %Inh [14]: 0% | %Inh [15]: 6% | %Inh [16]: 19% | %Inh [17]: 23% | %Inh [18]: 8% | %Inh [19]: 0% | %Inh [20]: 10%

O=C(Nc1ccccc1F)NC1CCN(c2ccnc(Nc3ccc(F)cc3)n2)CC1 [GSK1379800]
%Inh [1]: 17% | %Inh [2]: 0% | %Inh [3]: 0% | %Inh [4]: 12% | %Inh [5]: 0% | %Inh [6]: 6% | %Inh [7]: 0% | %Inh [8]: 0% | %Inh [9]: 0% | %Inh [10]: 1% | %Inh [11]: 64% | %Inh [12]: 0% | %Inh [13]: 11% | %Inh [14]: 0% | %Inh [15]: 17% | %Inh [16]: 14% | %Inh [17]: 0% | %Inh [18]: 1% | %Inh [19]: 0% | %Inh [20]: 4%
